Source: PubChem BioAssay
Rows were chosen to be rich in hits. Some 11% of all compounds tested hit in one or more screens of this group.
HPGD block: HPGD (human) dehydrogenase inhibition; Potency, µM, without a hit: at the top dose activity change, negative = inhibition, usual class: inhibitors; AID 894; hit rate 4.3% among 150,000; P15428; purified HPGD, NADH fluorescence kinetic, PGE2 substrate; further: potency means the concentration at half of the fitted maximal effect
Target sequence (P15428 whole entry, looked up): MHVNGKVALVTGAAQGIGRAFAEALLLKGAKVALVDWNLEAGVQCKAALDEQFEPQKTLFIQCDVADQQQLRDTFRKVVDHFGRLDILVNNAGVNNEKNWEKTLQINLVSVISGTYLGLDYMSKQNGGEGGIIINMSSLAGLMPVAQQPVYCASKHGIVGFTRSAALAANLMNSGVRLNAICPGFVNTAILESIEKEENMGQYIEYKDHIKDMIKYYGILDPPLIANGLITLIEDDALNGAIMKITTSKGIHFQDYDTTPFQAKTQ
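20 nM HPGD preincubated 15 min at room temperature with compound in 50 mM Tris-HCl pH 8, 0.01% Tween 20. Started with 1 mM NAD+ and 30 uM prostaglandin E2; NADH fluorescence (360/450 nm) read 5 times over 30-s intervals, last minus first.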
PNC assembly inh: perinucleolar compartment assembly inhibition; hit rate 3.1% among 140,000; PC3M PTB-GFP, PNC prevalence imaging, 16 h; hits give low values; activity change (PNC), negative = inhibition, % at 10 µM; AID 2417;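 active means readout at or below -70, meaning at least 70% loss of cells showing the perinucleolar compartment, a nuclear body marking cancer cells; inconclusive means readout between -30 and a set limit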;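 further: plate controls were DMSO wells for no effect and camptothecin positive control wells for full effect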
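PC3M cells stably expressing PTB-GFP, 750–1000 cells/well, treated 16 h at 37 °C with compound (23 nl of library stock), in duplicate. After paraformaldehyde fixation and Hoechst stain, imaged at 20x; PNC prevalence scored by image analysis.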
ALDH1A1 inh: ALDH1A1 (human) enzyme inhibition. P00352. hit rate 7.3% among 220,000. Potency, µM (titrated, usually from 75.3 µM), without a hit: at the top dose activity, negative = inhibition, usual class: inhibitors. Purified ALDH1A1, NADH fluorescence, propionaldehyde substrate;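 further: potency means the concentration at half of the fitted maximal effect; plate controls were no enzyme wells and a reference inhibitor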
* marks the source's active call; other numbers are inactive results; ? = inconclusive; / = no result given; [ ] = remark or other dose. Unless noted, the call rests on the fitted dose curve; in most records, active means well fitted inhibition curve with a large enough effect (not every such curve was filed as active); inconclusive means small, poorly fitted or top-dose-only effect, or another doubt; inactive means no such curve, though single readings can be large or run the other way. Unless noted, on the % scale 0 is the no-effect control and ±100 the full control effect.

SMILES	HPGD block	PNC assembly inh	ALDH1A1 inh
COCCCNC(=O)Cn1c(=O)n(CC(=O)NCCc2ccc(OC)c(OC)c2)c(=O)c2sccc21	/	/	-13%
CC(C)CN(CC(C)C)c1nnc(NC(=O)Cn2c(=O)oc3ccccc32)s1	-10%	24	1.4µM*
COC(=O)c1c(-c2cccc(OC)c2)csc1N	-19%	30	25µM*
CCCCN1C(=O)/C(=c2\sc3nc(=O)c(-c4ccccc4)nn3c2=O)c2ccccc21	25µM*	20	4.5µM*
COc1ccccc1-c1cn[nH]c(=S)n1	22µM*	-14	7.1µM*
Cc1sc2nc(CN3CCOCC3)nc(Oc3ccc(NC(=O)c4ccco4)cc3)c2c1C	/	37	18µM*
O=C(Nc1ccccc1)C1Cc2ccccc2CN1C(=O)c1ccco1 (centres undefined)	-5%	17	2%
CCCn1c2ccccc2c2nnc(SCC(=O)Nc3cc(C)on3)nc21	-10%	-18	?
Cc1ccc(NS(=O)(=O)c2ccc(CCC(=O)NCc3cccnc3)cc2)cc1	/	/	8.9µM*
CCc1ccc(C(=O)CN(C#N)c2nc(C)cc(C)n2)cc1	-11%	55	-6%
Cc1ccc(CS(=O)(=O)Cc2ccc(C(=O)NCc3cccnc3)o2)cc1	-11%	23	10%
C=CCC(O)(/C=C/c1ccccc1)c1ccccc1 (centres undefined)	-12%	/	-1%
C1N2CN3CN1CN(C2)C3	3%	/	-1%
O=[N+]([O-])c1ccccc1S(=O)(=O)n1nnc2ccccc21	-5%	55	4%
Cc1cc(SCC(=O)NC(=O)NCc2ccco2)nc2ccccc12	-23%	16	?
O=C(CSc1ccc(Cl)cc1)Nc1nnc(-c2cccc([N+](=O)[O-])c2)s1	-23%	?	2.5µM*
COC(=O)N1CC=CC1(C)C(=O)NCc1ccc(C)o1 (centres undefined)	-35%	/	?
CN(CC(=O)Nc1ccc(Cl)cc1)c1ccc(S(=O)(=O)N2CCCCC2)cc1[N+](=O)[O-]	-14%	5	11µM*
CN(Cc1cnn(C)c1)C(=O)c1sc2cccc(Cl)c2c1Cl	28µM*	10	?
CCOC(=O)c1c(C)[nH]c(C(=O)OCC(=O)Nc2cc(C)c(Cl)cc2OC)c1C	-3%	?	7%
CCOC(=O)Cn1nc(C)c2c1CCCC2=O	-22%	?	-2%
O=C(CSc1nnc(Cn2nnc(-c3ccccc3)n2)n1-c1ccccc1)Nc1ccc(F)cc1	-1%	?	?
C=CCC1C=CC(Oc2ccc(OC)cc2)C(COC(=O)c2ccc(Br)cc2)O1 (centres undefined)	/	/	-5%[13.5 µM]
C/C(CC(=O)Nc1cccc(C(F)(F)F)c1)=N/NC(=O)C(=O)NCCO	/	/	21%
O=c1c(-c2ccco2)[n+]([O-])c2ccccc2n1OCc1ccccc1[N+](=O)[O-]	/	/	14µM*
SMILES	HPGD block	PNC assembly inh	ALDH1A1 inh
O=C(COC(=O)C12CC3CC(CC(C3)C1)C2)NC12CC3CC(CC(C3)C1)C2	-26%	17	14µM*
O=c1c2c(-c3ccc([N+](=O)[O-])cc3)csc2nc2n1CCC2	22µM*	-18	7.1µM*
Cc1ccc2c(c1)c1cccc3c1n2CCN3CCC(N)=O	?	-107*	?
CC1CCCC(C)N1/N=C/c1cc(Br)c(O)c(Br)c1 (centres undefined)	-13%	9	?
Cn1cnnc1SCc1ccccc1	-5%	11	5%
Cc1cccc(/C=N\NC(=O)c2sccc2-n2cccc2)c1	-3%	55	-6%
Cc1cc([N+](=O)[O-])nn1CCC(=O)NC1CCCCCC1	-8%	31	-7%
CCOC(=O)CNC(=O)CSc1nnc(-c2ccc(OC)cc2)n1CC	0%	-1	5%
CCOC(=O)CNC(=O)CSc1nc2ncc(Br)cc2[nH]1	?	-19	9%
COCCN(C(=O)CSc1nncn1-c1ccccc1)c1c(N)n(Cc2ccccc2)c(=O)[nH]c1=O	-10%	?	14%
COc1cccc(-c2cc(NCc3ccccc3)ncn2)c1	/	/	-13%
COc1ccccc1CNC(=O)N[C@@H](Cc1ccccc1)C(=O)O	-8%	34	21%
CCCNC(=O)C1CNc2ccccc2O1 (centres undefined)	25µM*	-9	-3%
COc1cc2c(cc1NC(=O)CSc1nnc(COc3ccc(Cl)cc3)n1C)oc1ccccc12	-13%	-9	10%
Cc1cc(C(=O)Nc2sc3c(c2C#N)CCC3)no1	-10%	-85*	?
CN(C)S(=O)(=O)c1ccc(C(=O)OCC(=O)Nc2sc3c(c2C#N)CCCCC3)cc1	-4%	54	-15%
